# Bioassay records (PubChem)
# Shown are actives, neighbours in structure and some others; about 10% of the full set was active somewhere.
# G9a inh: qHTS Assay for Inhibitors of Histone Lysine Methyltransferase G9a; G9a H3K9 monomethylation, AlphaScreen, 2 h; Potency, µM (doses to about 102 µM), for inactives: at the highest dose activity, negative = inhibition, most hits filed as inhibitors; 8.8% of 350,000 active; AID 504332, 2011; further: on the % scale 0 is the no-effect control and ±100 the full control effect; nearly all actives have a fitted effect of over 75% in size
#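 Signal arises when biotinylated H3K9 peptide, once monomethylated, bridges streptavidin donor and antibody-captured acceptor beads. Enzyme at 20 nM was preincubated 15 min with test compounds; peptide 500 nM and SAM 20 uM then reacted for 2 h.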
# JMJD2A Tudor inh: qHTS Assay for Inhibitors of JMJD2A-Tudor Domain. 4.4% of 390,000 active. AID 504339, 2011. Lysine-specific demethylase 4A (Homo sapiens), O75164. Potency, µM (doses to about 114 µM), without a hit: at the top dose activity change, negative = inhibition, most hits filed as inhibitors. AlphaScreen JMJD2A-Tudor / H3K4me3 peptide binding; further: on the % scale 0 is the no-effect control and ±100 the full control effect; nearly all actives have a fitted effect of over 50% in size
# HP1b binding inh: HTS for Inhibitors of HP1-beta Chromodomain Interactions with Methylated Histone Tails | Potency, µM (top dose mostly 114 µM), for the others: top-dose activity change, negative = inhibition, hits mostly inhibitors | AlphaScreen HP1-beta / biotin-H3K9me3 peptide binding | Chromobox protein homolog 1 (Homo sapiens), P83916 | 0.56% of 390,000 active; further: nearly all actives have a fitted effect of over 70% in size
#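 HP1-beta protein (50 nM final) preincubated 30 min at room temperature with biotinylated H3(1-18)K9me3 peptide (50 nM) in PBS pH 7.4, 0.01% Tween-20, then compound added for 30 min. AlphaScreen streptavidin donor/nickel chelate acceptor beads (10 ug/mL final), 30 min dark, luminescence read.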
# BAZ2B inh: qHTS Assay for Inhibitors of BAZ2B; Potency, µM (doses to about 114 µM), for the others: top-dose activity change, negative = inhibition, actives largely listed as inhibitors; AlphaScreen BAZ2B-H3K14Ac peptide displacement; 4.4% of 360,000 active; further: on the % scale 0 is the no-effect control and ±100 the full control effect; nearly all actives have a fitted effect of over 60% in size
#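 BAZ2B 50 nM plus b-H3(5-23)K14Ac 50 nM, PBS pH 7.4/0.01% Tween-20, 30 min RT; compound added (max 110 uM), 30 min RT; streptavidin donor/Ni-chelate acceptor beads 10 ug/mL final, 20 min dark; AlphaScreen read.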
# GLS inhibitor: qHTS for Inhibitors of Glutaminase (GLS) | Glutaminase kidney isoform, mitochondrial (Homo sapiens), O94925 | 0.21% of 410,000 active | GLS enzymatic activity, qHTS titration | Potency, µM (doses to about 45.5 µM), inactives show top-dose activity change, negative = inhibition, hits mostly inhibitors; further: on the % scale 0 is the no-effect control and ±100 the full control effect
# Target sequence (O94925 whole entry, looked up, canonical isoform): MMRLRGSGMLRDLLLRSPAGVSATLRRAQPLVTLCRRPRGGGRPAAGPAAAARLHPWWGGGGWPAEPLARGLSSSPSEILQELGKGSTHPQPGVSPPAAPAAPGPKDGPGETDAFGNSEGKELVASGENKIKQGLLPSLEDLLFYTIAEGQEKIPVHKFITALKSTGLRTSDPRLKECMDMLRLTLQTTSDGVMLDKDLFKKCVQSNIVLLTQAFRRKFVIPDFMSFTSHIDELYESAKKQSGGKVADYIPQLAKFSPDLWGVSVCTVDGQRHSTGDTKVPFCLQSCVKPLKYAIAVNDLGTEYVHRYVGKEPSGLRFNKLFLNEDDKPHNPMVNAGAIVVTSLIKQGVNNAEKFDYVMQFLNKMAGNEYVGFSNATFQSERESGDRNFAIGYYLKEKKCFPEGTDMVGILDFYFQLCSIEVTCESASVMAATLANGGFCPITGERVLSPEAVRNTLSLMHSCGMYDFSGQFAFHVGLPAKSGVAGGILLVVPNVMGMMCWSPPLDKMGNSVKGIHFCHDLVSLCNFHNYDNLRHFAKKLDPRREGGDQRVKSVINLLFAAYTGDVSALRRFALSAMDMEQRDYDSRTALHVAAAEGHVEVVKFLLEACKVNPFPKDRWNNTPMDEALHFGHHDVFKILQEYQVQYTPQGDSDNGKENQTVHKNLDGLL
#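 hKGA in 45 mM KH2PO4 (pH 8.2), 0.02% Tween-20 with compound, then 1mM L-Glutamine (stock as added) plus glutamate oxidase/HRP/Amplex red coupling mix. Fluorescence read initially and after 30 min at RT; signal change reflects glutamate formation.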
# * marks the source's active call; other numbers are inactive results; ? = inconclusive; nt = no result shown; [ ] = another dose, or the depositor's remark. The call rests on the fitted dose curve; in most records, active means well fitted curve in the direction sought with a large enough effect; inconclusive means small, poorly fitted or top-dose-only effect, or another doubt; inactive means no such curve, though single readings can be large; an effect the other way counts as inactive or inconclusive. Potency means the concentration at half of the fitted maximal effect.
SMILES,G9a inh,JMJD2A Tudor inh,HP1b binding inh,BAZ2B inh,GLS inhibitor
CC(Sc1nnc(NC2CC2)s1)C(=O)Nc1ccc(S(N)(=O)=O)cc1 (centres undefined),nt,-1%,37%,nt,2%
COc1ccc(Cl)cc1-c1n[nH]c(=S)n1C1CCCCC1,1.4µM*,35µM*,15%,-20%,4µM*
Cc1cc(Br)ccc1NC(=O)CN(C)C(=O)c1cc([N+](=O)[O-])ccc1N1CCOCC1,3.5µM*,-21%,5%,5%,4%
Cc1ccc(C)n1-n1cnc2sc(-c3ccccc3)cc2c1=O,16%[12.7 µM],-25%,2%,-30%,3%
CC(=O)Oc1cccc(/C=c2\sc3nc(-c4ccco4)nn3c2=O)c1,?,50µM*,0%,-35%,-13%
COc1cc(-c2nc(-c3ccccc3)c(-c3cc([N+](=O)[O-])ccc3C)[nH]2)cc(OC)c1OC,10µM*,?,-30%,?,-8%
OCCN1CCN(c2ncnc3c2c(-c2ccccc2)cn3-c2ccc(Br)cc2)CC1,35µM*,35µM*,-33%,45µM*,-2%
O=C(COC(=O)C1CCN(S(=O)(=O)c2cc([N+](=O)[O-])ccc2Cl)CC1)Nc1ncc(Cl)cc1Cl,-18%[0.501 µM],25µM*,?,32µM*,-28%
Cc1[nH]c(=S)[nH]c(=O)c1CCCO,71µM*,-7%,24%,-16%,-3%
O=C(CSc1nnc(Cc2cc(=O)[nH]c(=O)[nH]2)n1-c1ccc(F)cc1)NC1CCCC1,79µM*,-1%,54%,-1%,-8%
C=CCSc1nc2sc(C)c(C)c2c(=O)[nH]1,9%[59 µM],-20%,30%,-2%,-1%
O=C(/C=C/c1cccc([N+](=O)[O-])c1)Nc1cc(C(=O)O)cc(C(=O)O)c1,?,18µM*,?,?,?
Fc1ccc(-c2cc(C(F)(F)F)n3ncnc3n2)cc1,13µM*,?,22%,-24%,2%
Cc1cc(C)n(CC(O)Cn2c3ccc(Br)cc3c3cc(Br)ccc32)c(=O)n1 (centres undefined),79µM*,-35%,?,-2%,-2%
CCOc1ccc(-c2nnn(CC(=O)NCc3ccc(F)cc3)n2)cc1OCC,-10%,-13%,28%,11%,0%
O=S(=O)(Nc1ccc(O)c(NS(=O)(=O)c2ccccc2)c1)c1ccccc1,0.32µM*,63µM*,-30%,?,-18%
CC1=Nc2ccccc2N=C(N)C1c1ccccc1 (centres undefined),-11%,-14%,2%,?,25%
Fc1ccc(COc2cccc3cccnc23)cc1,26%,-8%,35%,1%,4%
O=C(/C=C/c1ccc([N+](=O)[O-])cc1)Nc1cccc(C(=O)Nc2ccccc2C(=O)O)c1,45µM*,?,?,?,?
NC(=O)c1ccc(N=Nc2c(-c3ccccc3)[nH]n(-c3ccccc3)c2=O)cc1,-35%,nt,nt,nt,nt
CCC1CCc2nc3sc(C(=O)Nc4ccc(F)c(F)c4)c(N)c3cc2C1 (centres undefined),-19%[59 µM],-20%,24%,4%,-8%
O=C1c2ccccc2C(=O)N1c1cccc2ncccc12,nt,89µM*,nt,nt,nt
Cc1ccc(C(=O)C(C(=O)/C=C/c2ccccc2)=C2SCCCS2)cc1,7.1µM*,?,?,?,?
CC(C)C[C@@H](CN)NC(=O)c1nc[nH]c1C(=O)N[C@@H](Cc1ccccc1)C(=O)CNC[C@H](C)NC(=O)c1nc[nH]c1C(=O)N[C@@H](C)C(=O)O,nt,79µM*,56%,nt,-23%
Cc1ccccc1NC(=O)CNC(=O)Cc1cccc2ccccc12,10%[0.501 µM],-30%,6%,0%,4%
SMILES,G9a inh,JMJD2A Tudor inh,HP1b binding inh,BAZ2B inh,GLS inhibitor
COc1cc(C(=O)NC(C)c2ccc(-n3ccnc3)cc2)cc(OC)c1C (centres undefined),3.5µM*,79µM*,-5%,50µM*,2%
Cc1cccc(-c2nc(SCC(=O)Nc3cccc(C(F)(F)F)c3)n3[nH]c(=O)cc3n2)c1,11%[59 µM],50µM*,?,50µM*,?
CCOC(=O)[C@H](CCc1ccccc1)N[C@@H](C)C(=O)N1CCC[C@@H]1C(=O)O,20µM*,20µM*,-4%,?,-4%
COC(=O)/C(=N/Nc1ccccc1C)N1CCCc2ccccc21,35µM*,-16%,12%,-12%,30%
CCOC(=O)c1cc(=O)n(-c2ccc(Cl)cc2C)[nH]1,13µM*,-16%,18%,-29%,-6%
COc1ccc(N2CCN(CCCNC(=O)c3cc4sccc4n3C)CC2)cc1,14µM*,32µM*,-52%,40µM*,46%
NC(N)=Nc1nc(CSCC/C(N)=N/S(N)(=O)=O)cs1,-4%[59 µM],22µM*,19%,2%,2%
COC(=O)CCCCCCCCCC[N+]1(C)CCCCC1,16µM*,?,13%,-35%,7%
CC1=CC(C)(C)Nc2ccc(OC(=O)CN3C(=O)c4ccccc4C3=O)cc21,35µM*,?,?,18µM*,-16%
CCc1cccc(NC(=O)COC(=O)c2cn(CC)c3nc(C)ccc3c2=O)c1,-3%[59 µM],-17%,57%,3%,-7%
CCOC(=O)N1CCC(N2C(=O)c3ccc(C(=O)NCc4ccc(F)cc4)cc3C2=O)CC1,?,-9%,23%,6%,-3%
O=[N+]([O-])CC(c1ccccc1)P(=O)(c1ccccc1)c1ccccc1 (centres undefined),-30%,0%,18%,25%,-1%
O=C1C=CC(=O)c2c(O)c(N3CCN(CCO)CC3)c(Cl)c(O)c21,nt,50µM*,?,nt,?
CCOc1ccc(/C=N/OCC(=O)NCc2ccc3c(c2)OCO3)cc1OC,40µM*,-15%,14%,2%,5%
S=c1[nH]nc(-c2ccc3ccccc3n2)n1Cc1ccccc1,?,-17%,29%,5%,-11%
CCOC(=O)c1cc(N)cc([N+](=O)[O-])c1,?,5%,35%,-33%,-4%
COc1ccc(S(=O)(=O)Nc2cc(C(C)C)c(O)cc2C)cc1,-27%[12.7 µM],-15%,10%,-1%,73%
O=C(O/N=C/c1ccc(Br)cc1)c1ccc(F)cc1,nt,-17%,19%,nt,-3%
Cc1cc(OCC(=O)NCc2cccnc2)c2c(C)cc(=O)oc2c1,nt,-8%,40%,-4%,0%
CC(=O)Nc1ccc(NC(=O)C(C)OC(=O)C2CC3C=CC2C3)cc1 (centres undefined),23%[59 µM],-10%,30%,-4%,-2%
O=C1S/C(=C\c2cccs2)C(=O)N1c1ccc(O)cc1,0%,-16%,19%,2%,-15%
Fc1ccc(Nc2nc(N3CCOCC3)nc(N3CCOCC3)n2)cc1,45µM*,?,33%,?,6%
Cc1cc(C)cc(C(=O)OCC(=O)NCc2cccs2)c1,-23%,-10%,47%,-6%,1%
Cc1ccn2cc(-c3cccc(NC(=O)CCC(=O)O)c3)nc2c1,-3%,-9%,29%,2%,21%
